In PubChem BioAssay (NCI):
The panel holds about 83,000 compounds, 20% with a hit somewhere; the sample as a whole holds those more often.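 Cells were grown in 96-well plates and exposed to the test compound at a single concentration for 48 hours; results are reported as percent growth, with values below 10 considered active.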 A number with no mark means an inactive call. Active and inactive are the calls of the source.

The compounds below were run on HL-60(TB) leukemia (assay: NCI-60 one-dose screen, 48 h (100 = growth as untreated, 0 = no growth, -100 = all killed)). Conditions: 10 µM unless noted.

Compound	growth
c1ccc(-c2[nH]c3ccccc3c2-c2ccccc2)cc1	78.7%
C=CC[n+]1c(/C=C2\Sc3ccccc3N2C)sc(-c2ccccc2)c1-c1ccccc1	-25.5% (active)
Fc1ccc2nc(-c3ccc(-c4noc(-c5ccc(Cl)cc5)n4)cc3)[nH]c2c1	88.7%
CC(NNC(C)c1ccccc1)c1ccccc1 (stereo not given)	113%
COc1ccc(-c2[nH]ncc2-c2cc3c(c(OC)c2)OCC(=O)N3)cc1	11.3%
Cc1cccc(/C=C/c2c(C(=O)/C=C/c3ccccc3)c(C)nc3ccccc23)c1	-15.8% (active)
C[C@@]1(C(=O)Nc2ccc(F)nc2)CCCN1c1nc(Nc2cc(C3CC3)[nH]n2)c2cccn2n1	9.68% (active)
Cc1cccc(C[C@H](NC(=O)Nc2ccc(C)cc2F)C(=O)N[C@@H]2C(=O)N3C[C@H](O)C[C@H]3C(=O)N3CCN(C)C[C@H]3C(=O)N[C@@H](C)C(=O)N3C[C@H](C)C[C@H]3C(=O)O[C@H]2C)c1	24.2%
Cc1nn(-c2nc3ccccc3[nH]2)c2c1C(c1ccc(O)cc1)CC(=O)N2 (stereo not given)	82.1%
COc1cccc(/C=C\C(=O)c2ccccc2)c1	43.9%
CC(=O)c1cc2ccccc2o1	102%
COc1cc2c(=O)n(CCCn3ccnc3)c3c4cc5c(cc4ccc3c2cc1OC)OCO5	-15.2% (active)
CC(=O)c1c(Nc2cccc(F)c2)[nH]c2c(Cl)cc(Cl)c(Cl)c2c1=O	-36.5% (active)
COc1ccc(-c2nc(SCC(C)C)nc(Nc3ccccc3)c2C#N)cc1	88.6%
C=CCNc1nc(O)c(/C=C2\C=Nc3ncccc32)s1	-14.5% (active)
COc1ccc2nc(-c3ccc(Cl)cc3)cc(C(=O)N3N=C(c4ccc(N)cc4)CC3c3ccccc3)c2c1 (stereo not given)	-1.6% (active)
CC(C)(C)c1cc(O)c(O)c(C(C)(C)C)c1	4.04% (active)
CCOC(=O)/C(C#N)=C\Nc1ccc2ncnc(Nc3ccc(Cl)cc3Cl)c2c1	108%
CC[C@H](CC[C@@H](C)[C@H]1CC[C@H]2[C@@H]3/C(=C/c4cccnc4)C(=O)C4=CC(=O)CC[C@]4(C)[C@H]3CC[C@]12C)C(C)C	64.6%
COc1ccc(C2[C@@H](Cl)C(=O)N2c2cc(OC)c(OC)c(OC)c2)cc1Cl (stereo not given in full)	-30.3% (active)

Compound	growth
O=C(NCCCN1CCCCC1)c1ccc(-c2nc3ccc4[nH]ncc4c3c3c2CCCC3)cc1	93.4%
CCOP(=O)(OCC)/C(C#N)=C/c1c(C)[nH]c2ccccc12	96.6%
Cc1ccc(Cn2cc(COc3ccc4c5ccnc(C)c5n(CCCc5ccccc5)c4c3)nn2)cc1	77.6%
CCCCCCCCCCCCCCCCNC(=S)N/N=C/c1ccc(OC)cc1	94.3%
CCOC(=O)c1cc(C(=O)c2ccc(Br)cc2)n2cc(C)cc(C)c12	103%
Nc1nc(N)c2cc(S(=O)(=O)c3cccc(C(F)(F)F)c3)ccc2n1	30.9%
Clc1ccc(C2=NN(c3ccc(Cl)cc3)C(c3cccc(Nc4ccnc5cc(Cl)ccc45)c3)C2)cc1 (stereo not given)	102%
O=C(Nc1ccccc1C(F)(F)F)C1=NCCCCN1	99.8%
NC(=S)N/N=C/c1ccc(Cl)s1	102%
COc1cc(OC)cc(-c2ccc(-c3ccc(C(=N)N)s3)s2)c1	-71.9% (active)
C[C@@H](Nc1cc(F)cc(F)c1)c1cc(C(=O)N(C)C)cc2c(=O)cc(N3CCOCC3)oc12	40.9%
C=C(C)[C@@H]1CC[C@]2(C)[C@H](CC[C@@H]3[C@@H]([C@@](C)(O)CCC=C(C)C)CC[C@]32C)[C@@]1(C)CCC(=O)N1CCN(C)CC1	-32.3% [100 µM] (active)
Cc1ccc(Cl)cc1NC(=O)CCl	33%
CNc1nc(NC)c2cn[nH]c2n1	103%
C/C(=C(/c1ccccc1)c1ccc(OCC(O)CN2CCOCC2)cc1)c1ccccc1 (stereo not given)	60.7%
CCN(CC)CCOC(=O)Nc1ccccc1Cl	102%
Nc1nc(=S)ss1	87.8%
CN(C)c1ccc(/C=C/c2ccnc3c(O)cccc23)cc1	-26% (active)
Cc1cccnc1NC(=S)Nc1ncccc1C	136%
CC1(C)c2ccccc2C(=O)C1(Br)Cc1ccccc1 (stereo not given)	9.51% (active)
